# High-throughput results as filed in PubChem BioAssay.
# A selection: hits, their analogues and other compounds. The true share with any hit is near 7.4%.
# SMN2 splice enh: SMN2 splice variant enhancement | HEK293 SMN2-luciferase splicing reporter, luminescence, 30-36 h | AID 1458 | 2.8% of 210,000 active | Potency, µM (doses to about 46.1 µM), inactives show at the highest dose activity change, positive = activation, hits mostly activators; note: % of control where 0% means no effect; nearly all actives have a fitted effect of over 55% in size
#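 HEK293 cells carry an SMN2 minigene-luciferase reporter in which exon 7 inclusion puts luciferase in frame. Cells were seeded at 2000 cells/well, attached for 10-12 hours, then exposed to compounds for 30-36 hours at 37C before ONE-Glo luminescence.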
# NPC1 prom act: activates the NPC1 promoter; Potency, µM (doses to about 9.22 µM), for inactives: at the top dose activation, usual class: activators; 2.4% of 320,000 active; Huh7 NPC1 promoter luciferase reporter, 24 h; note: % of control where 0% means no effect; nearly all actives have a fitted effect of over 60% in size
#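 Cells: Huh7 expressing luciferase under the NPC1 promoter, 1500/well. Seeded 2 h, compound added, incubated 24 h at 37 °C. Luciferase reagent, 10 min ambient, then luminescence.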
# FLuc modulator: inhibits or activates purified firefly luciferase, miR-21 counter-screen. purified FLuc, Km substrates, luminescence inhibition. Potency, µM (highest dose often 57.5 µM), inactives show at the highest dose activity change, negative = inhibition, most hits filed as inhibitors. 6.9% of 360,000 active. AID 588342. P08659;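 note: plate controls were vehicle for no effect and reference inhibitor for full effect; nearly all actives have a fitted effect of over 55% in size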
# Target sequence (P08659 whole entry, looked up): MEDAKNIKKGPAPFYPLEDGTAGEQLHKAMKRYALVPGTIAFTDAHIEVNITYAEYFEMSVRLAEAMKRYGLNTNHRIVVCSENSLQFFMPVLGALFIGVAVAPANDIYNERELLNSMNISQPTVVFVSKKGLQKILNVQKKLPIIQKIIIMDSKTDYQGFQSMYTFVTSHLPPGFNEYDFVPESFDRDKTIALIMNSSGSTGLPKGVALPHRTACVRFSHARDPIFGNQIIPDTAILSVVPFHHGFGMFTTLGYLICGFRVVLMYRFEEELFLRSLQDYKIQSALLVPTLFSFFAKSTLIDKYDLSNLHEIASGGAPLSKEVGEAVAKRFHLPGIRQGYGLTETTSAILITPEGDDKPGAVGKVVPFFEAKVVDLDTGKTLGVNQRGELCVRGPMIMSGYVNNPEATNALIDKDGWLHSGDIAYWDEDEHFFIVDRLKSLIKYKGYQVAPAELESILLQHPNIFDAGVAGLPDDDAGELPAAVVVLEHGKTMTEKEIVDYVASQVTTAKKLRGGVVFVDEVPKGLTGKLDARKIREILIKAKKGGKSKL
#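 Purified P. pyralis luciferase (10nM final) with 10uM D-luciferin and 10uM ATP (Km levels) in 50mM Tris acetate pH 7.5, 10mM Mg acetate, 0.01% Tween-20, 0.05% BSA; qHTS 6-point titration, ~60 µM downward; luminescence read.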
# Rab9 prom act: activators of Rab9 promoter; 2.8% of 320,000 active; Potency, µM (doses to about 9.22 µM), without a hit: at the top dose activation, negative = inhibition, usual class: activators; Huh7 Rab9 promoter-luciferase reporter, luminescence, 24 h; note: % of control where 0% means no effect; nearly all actives have a fitted effect of over 60% in size
#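 Luminescence read-out: Huh7 cells stably expressing Rab9-luciferase, treated 24 h with compound at 37 °C, then lysed with luciferase reagent for 10 min at ambient before reading.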
# KinaseGlo FLuc: counter-screen: inhibitors of Kinase-Glo firefly luciferase; Q27757; Kinase-Glo luciferase, ATP luminescence, 8 min; Potency, µM (titrated, usually from 38.3 µM), inactives show top-dose activity change, negative = inhibition, hits mostly inhibitors; 0.28% of 200,000 active; AID 1379; note: % is set by controls: 0 for no effect and ±100 for the full control effect; nearly all actives have a fitted effect of over 60% in size
#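 Light output from Kinase-Glo luciferase with luciferin and 10 uM ATP in 50 mM imidazole pH 7.2, KCl, MgCl2, Tween 20, BSA; compound pin-delivered, 8-min ambient incubation, then luminescence read.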
# ELG1 genotox: genotoxicity induction in ELG1-luciferase HEK293T cells. AID 504466. Potency, µM (doses to about 46 µM), for inactives: at the highest dose activity change, positive = activation, actives largely listed as activators. 1.3% of 330,000 active. HEK293T ELG1-luciferase reporter, luminescence, 16 h; note: % of control where 0% means no effect; nearly all actives have a fitted effect of over 60% in size
#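 16 hr compound incubation (37 °C, 5% CO2) of HEK293T cells carrying luciferase-tagged ELG1; luciferase then measured by ONE-Glo luminescence after 30 min at RT.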
# The depositor's hits bear a star; ? = inconclusive; · = not tested or not shown; [ ] = dose if it differs, or a comment. Calls come from the whole dose curve; as a rule, active = well fitted curve in the direction sought with a large enough effect; inconclusive = small, poorly fitted or top-dose-only effect, or another doubt; inactive = no such curve, though single readings can be large; an effect the other way counts as inactive or inconclusive. Potency is the fitted concentration of half-maximal effect.
SMILES,SMN2 splice enh,NPC1 prom act,FLuc modulator,Rab9 prom act,KinaseGlo FLuc,ELG1 genotox
Nc1cccc(OCc2nc(N)nc(N)c2-c2ccc(Cl)cc2)c1,-12.5%[9.22 µM],·,·,·,-2.7%[7.66 µM],·
Cc1ccc(-n2c(=O)c3oc4ccccc4c3n(CC(=O)Nc3ccccc3)c2=O)cc1C,·,·,-6.4%,·,·,·
CCOc1ccc(CCNC(=O)c2c3c(nc4ccccc24)C(=O)N(C2CCCCC2)C3)cc1,·,·,-16.7%,·,·,·
COc1ccc(CC(=O)Nc2cccc(C(=O)Nc3ccccc3C(=O)O)c2)cc1OC,7.2%,1.2%,16.9µM*,-9.0%,-2.3%,-1.3%
Cc1ccc(C(=O)CNc2ccccc2)cc1,·,18.9%,9.53µM*,24.0%,·,?
CCOC(=O)c1c(C)[nH]c(C)c1S(=O)(=O)N1CCCC(C(=O)N2CCN(c3ccc(Cl)cc3)CC2)C1 (stereo not given),·,·,-5.1%,·,·,·
Clc1ccc2nc(N3CCCCC3)sc2c1,11.2µM*,1.41µM*,2.69µM*,2.51µM*,-9.7%,?
Cc1ccc(-c2nc3ncccc3o2)cc1N,·,3.98µM*,15.1µM*,3.55µM*,·,?
O=C(Nc1ccc(Cl)c([N+](=O)[O-])c1)c1ccc2c(c1)OCCO2,·,?,6.01µM*,0.891µM*,·,?
Cc1ccc(NC(CC(=O)c2ccccc2)C(=O)O)cc1Cl (stereo not given),·,10.1%,2.13µM*,?,·,?
O=C(NC(=S)Nc1nc(-c2ccccc2)cs1)c1ccco1,-4.8%,5.3%,?,-0.9%,2.2%,-3.1%
Cc1nn(Cc2ccccc2)c(Cl)c1C(=O)NCCc1ccccc1,14.1µM*,2.51µM*,9.53µM*,2.24µM*,3.6%,?
COc1ccc(C(=O)NCc2ccc(-c3nc4ccccc4s3)cc2)cc1OC,-20.8%,15.5%,1.35µM*,?,-3.7%,16.4µM*
Nc1c(C(=O)Nc2ccccc2)sc2ncc([N+](=O)[O-])cc12,·,?,2.3%,?,·,8.6%
CCOC(=O)C1CCN(c2ccc(Cl)nn2)CC1,-47.0%,-1.6%,-4.4%,0.2%,-3.1%,6.3%
Fc1cccc(CSc2nc3ccncc3[nH]2)c1,11.2µM*,24.5%,?,?,-20.3%,15.7%
Cc1ccc(C(=O)Nc2ccc(Cl)c(-c3nc4ncccc4o3)c2)c(C)c1,?,·,2.69µM*,·,·,·
O=C(NCCN1CCCCC1)c1ccc(Cn2c(SCc3ccccc3)nc3cccnc32)cc1,4.2%,·,12µM*,·,·,·
Cc1cccc(N=C2N=C(N)c3ccccc32)c1,15.3%,-0.3%,-14.7%,-0.4%,-4.2%,15.8%
CSc1ccc(CCNC(=O)C2CCN(c3ncnc4c3nc3n4CCCCC3)CC2)cc1,·,·,-15.2%,·,·,·
CCNC(=O)c1c(O)c2c([nH]c1=O)CCCC2,·,1.8%,-9.5%,14.9%,·,2.6%
CN(CC(=O)Nc1ccccc1Cl)C(=O)c1cccc(S(=O)(=O)N2CCN(c3ccc(F)cc3)CC2)c1,·,1.41µM*,3.38µM*,2.24µM*,·,1.83µM*
Cc1ccccc1NC(=O)N1CCc2cc(S(=O)(=O)N3CCC(C)CC3)ccc21,0.6%,·,-1.4%,·,·,·
COc1ccc(CNC(=O)c2ccc(-c3ccccc3)cc2)cc1OC,-32.2%,-3.6%,2.0%,-0.3%,11.9%,2.2%
COC(=O)C1=C(C)NC(C)=C(C(=O)OC)C1/C=C/c1ccccc1,26.3%,-1.7%,1.0%,-1.0%,-2.0%,16.4µM*
SMILES,SMN2 splice enh,NPC1 prom act,FLuc modulator,Rab9 prom act,KinaseGlo FLuc,ELG1 genotox
Cc1cc(C)c(C(=O)CSc2nc3ccccc3c(=O)[nH]2)cc1C,-26.5%,-13.3%,-9.5%,-5.7%,-0.9%,-1.9%
CCCCn1c(=O)c2oc3ccccc3c2n(CC(=O)Nc2cc(C)ccc2C)c1=O,·,·,-0.2%,·,·,·
COc1cccc2cc(-c3nnc(-c4ccc(Cl)cc4)o3)c(=O)oc12,-0.5%,·,1.69µM*,·,·,·
COc1ccc(CCn2c(=O)c3cccnc3n(CC(=O)Nc3ccc(C)cc3C)c2=O)cc1OC,-8.7%,·,-1.5%,·,·,·
Cc1ccccc1OCCCCn1cnc2ccccc21,-90.7%,-9.4%,19µM*,-18.5%,19.1%,-5.2%
CN(Cc1ccccc1)C(=O)CSc1nc2ccsc2c(=O)n1-c1ccc(F)cc1,·,·,-16.6%,·,·,·
O=C(NC(C(=O)N/N=C/c1ccccc1)c1n[nH]c(=O)c2ccccc12)c1ccccc1 (stereo not given),·,-0.4%,19µM*,?,·,4.0%
CC(C)OC(=O)c1cc2ccccc2[nH]1,-25.1%,0.6%,?,-1.2%,1.1%,7.8%
CC(C)CC(NC(=O)C1CCC(C)CC1)C(=O)Nc1ccc2c(c1)OCCO2 (stereo not given),6.9%,22.2%,16.9µM*,27.0%,-4.1%,?
C=CCn1c(C)cc(C(=O)CSc2n[nH]c(N)n2)c1C,?,23.8%,19µM*,19.1%,-1.4%,14.6µM*
CC(C)C=O,0.2%,·,·,·,·,·
Cc1ccc(CNC(=O)CCc2c(C)nc3c4c(C)cc(C)nc4nn3c2C)cc1,22.3%,·,-2.1%,·,·,·
C/C(Cl)=C/CCl,-3.6%,·,·,·,·,·
O=C(N/N=C\c1ccccn1)c1ccccc1O,18.0%,-0.1%,12µM*,13.5%,-16.7%,?
Cc1cccc(NC(=O)C2CCCN(S(=O)(=O)c3cccc4nonc34)C2)c1C (stereo not given),-11.0%,·,-3.3%,·,·,·
Cc1noc(C)c1-c1ccc2ncnc(NC3CC3)c2c1,7.94µM*,·,·,·,-2.5%,·
COc1cccc(C(=O)COc2cccc(NC(=O)c3ccco3)c2)c1,·,0.4%,26.9µM*,-3.3%,-9.6%,-1.7%
CN=C1S/C(=C\c2ccc(OCC(=O)OC)c(OC)c2)C(=O)N1C,·,14.8%,16.9µM*,-5.9%,·,2.0%
O=C(CSc1nnc(CNC(=O)c2ccccc2F)n1-c1ccccc1)Nc1ccccc1F,-2.1%,·,-3.8%,·,·,·
CN(C)c1ccc(Nc2nc(-c3cccnc3)cs2)cc1,15.8µM*,3.55µM*,0.426µM*,0.891µM*,-16.1%,1.46µM*
O=C(CSc1ccccn1)Nc1nc2ccccc2s1,18.8%,22.2%,?,21.4%,-1.1%,?
Cc1cc(C)c2c(n1)nn1c(C)c(CCC(=O)NCc3ccc(Cl)cc3)c(C)nc21,-5.0%,·,-2.9%,·,·,·
O=C(COc1ccccc1N1C(=O)c2ccccc2C1=O)c1ccc(Cl)cc1,21.5%,12.8%,3.6%,15.5%,4.3%,18.4µM*
CCCN1CCC(=O)N(CCSc2ccccc2)CC1,·,2.82µM*,?,3.55µM*,·,?
Cc1cccc(NC(=O)c2cnc3sccn3c2=O)c1,·,0.891µM*,3.38µM*,0.447µM*,·,?
CCOc1cc(C#N)c(-n2nnc3c(sc4nc(C)cc(C)c43)c2=O)cc1OCC,6.9%,·,-6.0%,·,·,·
